A selection: hits, their analogues and other compounds. The true share with any hit is near 2.2%.
NPR2 activator = human GC-B receptor activators, primary screen, HEK293 GC-B cells, cGMP TR-FRET, EC30 CNP; Atrial natriuretic peptide receptor 2 (Homo sapiens), P20594; 0% at EC30 CNP, 100% saturating CNP; activation, % at 10 µM; hit rate 0.11% among 370,000;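 active means activation at 10 µM reaching about 35% in either raw or pattern-adjusted values, limit read from the data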
Rce1 inh = yeast Rce1p protease inhibitors, primary screen, biochemical, fluorescence, cell-free homogeneous; CAAX prenyl protease 2 (Saccharomyces cerevisiae (strain ATCC 204508 / S288c)), Q03530; yeast membranes, quenched prenylated peptide cleavage fluorescence; calls only; hit rate 0.27% among 290,000; AID 2563, 2010;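 active means fall in fluorescence gain of 50% or more versus controls, with final raw signal at or below 3038400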;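 further: plate controls were neutral control wells for no effect and wells lacking membranes for full effect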
PLC-gamma1 inh = PLC-gamma1 enzyme inhibitors, primary screen, biochemical, fluorescence, purified enzyme. 1-phosphatidylinositol 4,5-bisphosphate phosphodiesterase gamma-1 (Homo sapiens), P19174. fluorogenic substrate. inhibition, % at 12.2 µM. hit rate 0.84% among 370,000. AID 720700, 2013; in the data active means inhibition above about 9.5%
GC-A act = GC-A stimulated cGMP production enhancers – HEK293 GC-A cells, cGMP TR-FRET, EC30 ANP, primary screen; 0% at EC30 ANP, 100% saturating ANP; activation, % at 10 µM; Atrial natriuretic peptide receptor 1 (Homo sapiens), P16066; hit rate 0.14% among 370,000; in the data active means activation above about 40%
PLCb3 inh = human PLC-beta3 inhibitors, primary screen, biochemical, fluorescence; 1-phosphatidylinositol 4,5-bisphosphate phosphodiesterase beta-3 (Homo sapiens), Q01970; Purified PLC-beta3, fluorogenic substrate; inhibition, % at 12.2 µM; hit rate 0.18% among 370,000;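 further: 0% = median of compound wells on plate and 100% = full blocker control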
PfM18AAP inh = PfM18AAP inhibitors, malaria aminopeptidase, primary screen, biochemical, QFRET, recombinant enzyme | M18 aspartyl aminopeptidase (Plasmodium falciparum 3D7) | H-Glu-NHMec fluorogenic cleavage | hit rate 1.2% among 290,000 | inhibition, % at 7.35 µM;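 active means inhibition above the campaign mean inhibition over all tested compounds plus 3 SD, cut at about 28% in these data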;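 further: 0% = plate median of test compound wells and 100% = 2 mM ZnCl2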
PLCgamma1 ctr = PLC-gamma1 enzyme inhibitors, counter-screen for PLC-beta3 inhibitor project, biochemical, fluorescence; shares compounds with PLC-gamma1 inh; purified PLC-gamma1, fluorogenic substrate; inhibition, % at 12.3 µM; hit rate 3.1% among 3,300; AID 743258, 2014; in the data active means inhibition above about 9.5%
PLCb3 confirm = PLC-beta3 inhibitor confirmation, biochemical, fluorescence, purified enzyme; shares compounds with PLC-gamma1 inh; fluorogenic substrate fluorescence; inhibition, % at 12.3 µM; hit rate 1% among 3,300; AID 743261, 2014
* = called active by the depositor; i = inactive; · = not tested or not shown. Unless noted, no stated cut-off is given here; in the data, active means inhibition above about 11%; inactive means the rest.

SMILES	NPR2 activator	Rce1 inh	PLC-gamma1 inh	GC-A act	PLCb3 inh	PfM18AAP inh	PLCgamma1 ctr	PLCb3 confirm
O=C(O)C1CCCCC1C(=O)NCCCN1CCCC1=O (stereo not drawn)	-2	i	-1	6	-3	-8	·	·
CCOC(=O)N1CCN(C(=O)CN(c2ccc(OC)cc2)S(C)(=O)=O)CC1	4	i	6	0	11*	-1	0	0
Cc1cc(C)nc(NS(=O)(=O)c2ccc(NC(=O)CSc3ncn[nH]3)cc2)n1	-6	i	4	-5	-2	20	·	·
COc1ccccc1CCn1cnc(-c2ccccc2)c1CC(C)C	-10	·	8	-17	7	·	·	·
CN(CCOC(=O)CC1C=CCC1)C1CN(Cc2cn(Cc3ccccc3Cl)nn2)S(=O)(=O)C1 (stereo not drawn)	-3	·	2	-3	5	·	·	·
COc1cc(Cl)ccc1NC(=S)N(CCN1CCOCC1)C1CCN(C(C)=O)CC1	-1	i	11*	-2	10	7	-7	-9
COC(=O)c1ccc(Cn2ccc3ccc(-c4ccc5ccn(C(=O)c6ccccc6OC)c5c4)cc32)cc1	1	·	-72	2	-99	·	·	·
FC(F)(F)C1=CC(c2ccc(Cl)cc2)=NCCN1	-13	i	11*	-9	4	-9	7	6
CN1CCN(CCC(=O)N/N=C/c2ccccn2)CC1	2	i	10*	-2	3	1	4	-5
CCCCn1c(SCC(=O)c2ccccc2)nc2ccsc2c1=O	5	i	0	-1	2	-5	·	·
CC(C)c1cc(=O)n2[nH]c(SCc3ccccc3Cl)nc2n1	-2	i	13*	-9	-5	3	-3	-2
CCOC(=O)Cn1cc(CN2C(C(=O)OC)CN(Cc3ccc(OC)cc3)CCS2(=O)=O)nn1 (stereo not drawn)	-5	·	0	0	2	·	·	·
S=C(NCc1cccnc1)Nc1ccc(Cl)c(Cl)c1	0	i	1	1	8	8	·	·
COc1cccc(CNC(=O)[C@H]2CCCN2C(=O)[C@H]2CCCN2C(=O)c2ccc(F)cc2F)c1	4	·	0	2	3	·	·	·
CCN(CC)C(=O)CC[C@@H]1CC[C@]2(CCCN(Cc3ccc(Cl)cc3)C2)O1	-7	·	-2	2	5	·	·	·
CC(C)CNC(=O)CSc1n[nH]c(=O)n1CCc1ccccc1	0	i	13*	4	-2	-2	-1	-2
OC(CN1CCCCC1)CN1CCCCC1	-3	i	11*	-1	-95	-10	-3	0
CCN(CC)S(=O)(=O)c1ccc(N2CCOCC2)c(NS(=O)(=O)c2cc(C(C)(C)C)ccc2C)c1	5	i	12*	1	6	-8	-2	-26
Cc1ccc(-c2nnn(CC(=O)N3CCCCC3)n2)c(-n2cnnn2)c1	5	i	8	5	12*	2	-3	1
COc1ccc(C2c3c(ncn(CCCO)c3=N)Oc3ccc4ccccc4c32)cc1OC (stereo not drawn)	-26	i	-1	-45	-8	3	·	·
Cc1ccc(Cc2c(C)nc3c(C(=O)O)cnn3c2C)cc1	·	·	·	·	·	0	·	·
CC(C)(C)c1cc(CN2CCC(O)CC2)cc(C(C)(C)C)c1O	-8	i	11*	0	2	10	-4	-22
